Data published in PubChem BioAssay (NCI).
This is part of a sample that, as a whole, favours compounds with a hit. Of some 79,000 tested, about 15% had one in any assay. Calls of active or inactive are those of the source. Cut-off read from the data, not from the text of the source: active = growth inhibition above about 70%; inactive = the rest.

What was measured:
[1] = NCI Yeast Anticancer Drug Screen. Data for the rad52 strain (AID 147);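 note: 0% = growth of vehicle-treated control cultures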; details: S. cerevisiae rad52 mutant growth inhibition, hits give high values
How it was run: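 Measured: yeast growth inhibition. System: strain with a defined DNA damage repair alteration. Reference: vehicle-treated control cultures.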

[2] = NCI Yeast Anticancer Drug Screen. Data for the wt1 strain (AID 149);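 note: 0% = growth of vehicle-treated wt1 cultures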; details: S. cerevisiae wt1 strain (SPY 50644) growth inhibition, hits give high values
How it was run: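 Using yeast strain wt1, compound-induced growth inhibition was determined against vehicle-treated cultures.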

[3] = NCI Yeast Anticancer Drug Screen. Data for the mgt1 strain (AID 153); details: S. cerevisiae mgt1 mutant growth inhibition, hits give high values
How it was run: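 After exposure of the mgt1 yeast mutant to compound, growth was measured and reported as inhibition compared with vehicle controls.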

[4] = NCI Yeast Anticancer Drug Screen. Data for the rad50 strain (AID 155);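 note: 0% = growth of vehicle-only cultures of the same strain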; details: S. cerevisiae rad50 strain growth inhibition, hits give high values
How it was run: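 Relative growth inhibition (compound vs vehicle) was measured in yeast with a defined repair-gene alteration.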

[5] = NCI Yeast Anticancer Drug Screen. Data for the mec2-1 strain (AID 157); details: S. cerevisiae mec2-1 strain, hits give high values
How it was run: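 Test agents were screened against the mec2-1 yeast strain, with defined DNA repair or cell cycle alteration. Growth was scored as inhibition against vehicle-only controls.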

[6] = NCI Yeast Anticancer Drug Screen. Data for the rad14 strain (AID 159);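 note: 0% = growth of vehicle-treated control cultures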; details: S. cerevisiae rad14 strain growth inhibition, hits give high values
How it was run: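 Screen for anticancer potential: a yeast strain altered in DNA damage repair is grown with compound, and reduced growth is quantified against vehicle controls.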

[7] = NCI Yeast Anticancer Drug Screen. Data for the sgs1 mgt1 strain (AID 161);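 note: 0% = growth of cultures given vehicle only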; details: S. cerevisiae sgs1 mgt1 strain, hits give high values
How it was run: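 Inhibition of yeast growth, normalised to vehicle-treated controls, is reported for a strain bearing genetic alterations in DNA damage repair.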

[8] = NCI Yeast Anticancer Drug Screen. Data for the CLN2oe strain (AID 163);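 note: 0% = growth of vehicle-only control cultures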; details: S. cerevisiae CLN2oe strain, hits give high values
How it was run: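 Here, growth inhibition in a cell-cycle-altered yeast strain after compound exposure was quantified against vehicle control growth.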

[9] = NCI Yeast Anticancer Drug Screen. Data for the cln2 rad14 strain (AID 165);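 note: 0% = growth equal to vehicle treated cultures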; details: S. cerevisiae cln2 rad14 strain, hits give high values
How it was run: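 Growth of compound-exposed yeast (cln2 rad14 genotype) measured and expressed as inhibition relative to vehicle.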

[10] = NCI Yeast Anticancer Drug Screen. Data for the bub3 strain (AID 167); details: S. cerevisiae bub3 mutant strain, hits give high values
How it was run: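 Screening used yeast with an engineered genetic alteration affecting cell cycle control. Compound-exposed cultures were compared with vehicle cultures, and reduced growth was taken as inhibition.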

[11] = NCI Yeast Anticancer Drug Screen. Data for the wt2 strain (AID 169);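 note: 0% = growth of vehicle-treated yeast cultures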; details: S. cerevisiae wt2 strain growth inhibition, hits give high values
How it was run: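 Genetically defined yeast strains from a DNA-repair/cell-cycle panel were used. Compound-exposed yeast growth was measured, and the inhibition was calculated relative to vehicle treatment.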

[12] = NCI Yeast Anticancer Drug Screen. Data for the mlh1 strain (AID 171);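 note: 0% = growth of vehicle-treated control cultures of the same strain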; details: S. cerevisiae mlh1 strain growth inhibition, hits give high values
How it was run: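 Here the genetically defined yeast mutant is grown with each compound, and the extent to which its growth falls below that of vehicle-exposed cells is reported.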

[13] = NCI Yeast Anticancer Drug Screen. Data for the sgs1 strain (AID 173);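 note: 0% = growth of vehicle-only control cultures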; details: S. cerevisiae sgs1 mutant, hits give high values
How it was run: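 Relative growth inhibition, referenced to vehicle, was determined in a yeast strain with a defined alteration affecting DNA damage repair or cell cycle control after compound exposure.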

[14] = NCI Yeast Anticancer Drug Screen. Data for the mlh1 rad18 strain (AID 175); details: S. cerevisiae mlh1 rad18 strain growth inhibition, hits give high values
How it was run: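 In this whole-cell yeast screen, a strain with altered DNA damage repair is challenged with compound, and its growth is measured against matched vehicle-treated controls.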

[15] = NCI Yeast Anticancer Drug Screen. Data for the rad18 strain (AID 177); details: S. cerevisiae rad18 mutant growth inhibition, hits give high values
How it was run: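 Screen uses a yeast strain with a defined lesion in DNA damage repair; compound effect is read as loss of growth compared to untreated vehicle cultures.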

[16] = NCI Yeast Anticancer Drug Screen. Data for the rad50EPP+ strain (AID 151);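 note: 0% = growth of vehicle-treated control cultures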; details: S. cerevisiae rad50 mutant strain, hits give high values
How it was run: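 One strain with a rad50 alteration (rad50EPP+) was compound-treated, its growth then compared to that of vehicle controls.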

[17] = at 5.0 µM (retest, dose inferred, filed as 0.5)
[18] = at 50.0 µM (retest, dose inferred, filed as 5.0)

Measured: growth inhibition

Nc1ccc2c(=S)c3ccccc3[nH]c2c1
inactive: [1]; at 1.2 µM 8% | [1]; at 3.7 µM 12% | [1]; at 11.0 µM 12% | [1]; at 33.0 µM 32% | [2]; at 1.2 µM 9% | [2]; at 3.7 µM 30% | [2]; at 11.0 µM 22% | [2]; at 33.0 µM 44% | [2]; at 100.0 µM 48% | [3]; at 1.2 µM -3% | [3]; at 3.7 µM 1% | [3]; at 11.0 µM 0% | [3]; at 33.0 µM 16% | [3]; at 100.0 µM 51% | [4]; at 1.2 µM 18% | [4]; at 3.7 µM 1% | [4]; [17] 15% | [4]; at 11.0 µM 8% | [4]; at 33.0 µM 22% | [4]; [18] 50% | [4]; at 50.0 µM 29.4% | [4]; at 100.0 µM 48% | [5]; at 1.2 µM 9% | [5]; at 3.7 µM -3% | [5]; [17] 14% | [5]; at 11.0 µM -3% | [5]; at 33.0 µM 26% | [5]; [18] 40% | [5]; at 50.0 µM 28.9% | [5]; at 100.0 µM 35% | [6]; at 1.2 µM 4% | [6]; at 3.7 µM 7% | [6]; at 11.0 µM 2% | [6]; at 33.0 µM 12% | [6]; at 100.0 µM 42% | [7]; [17] 29% | [8]; at 1.2 µM 16% | [8]; at 3.7 µM 4% | [8]; at 11.0 µM 13% | [8]; at 33.0 µM 19% | [8]; at 100.0 µM 51% | [9]; [17] 26% | [9]; [18] 62% | [9]; at 50.0 µM 28.3% | [10]; at 1.2 µM -19% | [10]; at 3.7 µM -16% | [10]; [17] 9% | [10]; at 11.0 µM -16% | [10]; at 33.0 µM -9% | [10]; at 50.0 µM 47.5% | [10]; at 100.0 µM 35% | [11]; at 1.2 µM -7% | [11]; at 3.7 µM -1% | [11]; at 11.0 µM 1% | [11]; at 33.0 µM 49% | [12]; at 1.2 µM -2% | [12]; at 3.7 µM 9% | [12]; at 11.0 µM -2% | [12]; at 33.0 µM 27% | [12]; at 100.0 µM 61% | [13]; at 1.2 µM 17% | [13]; at 3.7 µM 18% | [13]; at 11.0 µM 20% | [13]; at 33.0 µM 24% | [13]; at 100.0 µM 59% | [14]; [17] 6% | [14]; [18] 64% | [15]; at 1.2 µM 2% | [15]; at 3.7 µM -2% | [15]; at 11.0 µM -8% | [15]; at 33.0 µM 4% | [15]; at 100.0 µM 67%
active: [1]; at 100.0 µM 71% | [7]; [18] 83% | [7]; at 50.0 µM 80.5% | [10]; [18] 82% | [11]; at 100.0 µM 83%

Nc1ccc(CCl)cc1Cc1c(O)ccc2ccccc12
inactive: [1]; at 1.2 µM 0% | [1]; at 3.7 µM 3% | [1]; at 11.0 µM 9% | [1]; at 33.0 µM 19% | [1]; at 100.0 µM 36% | [2]; at 1.2 µM -1% | [2]; at 3.7 µM 6% | [2]; at 11.0 µM 12% | [2]; at 33.0 µM 19% | [2]; at 100.0 µM 30% | [16]; at 1.2 µM 8% | [16]; at 3.7 µM 15% | [16]; at 11.0 µM 40% | [16]; at 33.0 µM 61% | [4]; at 1.2 µM 1% | [4]; at 3.7 µM 4% | [4]; [17] 6% | [4]; at 11.0 µM 8% | [4]; at 33.0 µM 13% | [4]; [18] 41% | [4]; at 50.0 µM 51.4% | [4]; at 100.0 µM 27% | [5]; at 1.2 µM 1% | [5]; at 3.7 µM 0% | [5]; [17] -6% | [5]; at 11.0 µM 6% | [5]; at 33.0 µM 13% | [5]; at 50.0 µM 37.2% | [5]; at 100.0 µM 33% | [6]; at 1.2 µM 1% | [6]; at 3.7 µM 3% | [6]; at 11.0 µM 8% | [6]; at 33.0 µM 16% | [6]; at 100.0 µM 29% | [7]; [17] 2% | [7]; [18] 64% | [9]; [17] 6% | [9]; [18] 61% | [9]; at 50.0 µM 29.3% | [10]; at 1.2 µM -4% | [10]; at 3.7 µM -2% | [10]; [17] 3% | [10]; at 11.0 µM 0% | [10]; at 33.0 µM 1% | [10]; [18] 43% | [10]; at 50.0 µM 55% | [10]; at 100.0 µM 27% | [11]; at 1.2 µM 1% | [11]; at 3.7 µM 6% | [11]; at 11.0 µM 16% | [11]; at 33.0 µM 23% | [11]; at 100.0 µM 32% | [12]; at 1.2 µM 1% | [12]; at 3.7 µM 2% | [12]; at 11.0 µM 5% | [12]; at 33.0 µM 8% | [12]; at 100.0 µM 31% | [13]; at 1.2 µM 1% | [13]; at 3.7 µM 1% | [13]; at 11.0 µM 10% | [13]; at 33.0 µM 21% | [13]; at 100.0 µM 38% | [14]; [17] 0% | [14]; [18] 61% | [14]; at 50.0 µM 66.7% | [15]; at 1.2 µM 1% | [15]; at 3.7 µM 1% | [15]; at 11.0 µM 7% | [15]; at 33.0 µM 16% | [15]; at 100.0 µM 33%
active: [16]; at 100.0 µM 74% | [5]; [18] 84% | [7]; at 50.0 µM 70.3%

O=C(NCCCCCN1CCC2(CCCCC2)CC1)C(C1CCCCC1)C1CCCCC1
inactive: [1]; at 1.2 µM 23% | [1]; at 3.7 µM 5% | [1]; at 11.0 µM 65% | [2]; at 1.2 µM -63% | [2]; at 3.7 µM -5% | [2]; at 11.0 µM 6% | [16]; at 1.2 µM -1% | [16]; at 3.7 µM 0% | [16]; at 11.0 µM 3% | [16]; at 33.0 µM 10% | [4]; at 1.2 µM -1% | [4]; at 3.7 µM 11% | [4]; [17] -7% | [4]; at 11.0 µM 46% | [5]; at 1.2 µM 22% | [5]; at 3.7 µM -5% | [5]; [17] -22% | [5]; at 11.0 µM 42% | [7]; [17] -15% | [8]; at 1.2 µM -4% | [8]; at 3.7 µM 4% | [10]; at 1.2 µM -2% | [10]; at 3.7 µM 2% | [10]; [17] -17% | [11]; at 1.2 µM -1% | [11]; at 3.7 µM 3% | [11]; at 11.0 µM 45% | [13]; at 1.2 µM 2% | [13]; at 3.7 µM 24% | [14]; [17] -3% | [15]; at 1.2 µM 8% | [15]; at 3.7 µM 11% | [15]; at 11.0 µM 69%
active: [1]; at 33.0 µM 100% | [1]; at 100.0 µM 97% | [2]; at 33.0 µM 85% | [2]; at 100.0 µM 98% | [16]; at 100.0 µM 99% | [4]; at 33.0 µM 97% | [4]; [18] 99% | [4]; at 50.0 µM 99.5% | [4]; at 100.0 µM 99% | [5]; at 33.0 µM 100% | [5]; [18] 98% | [5]; at 50.0 µM 99.3% | [5]; at 100.0 µM 98% | [7]; [18] 99% | [7]; at 50.0 µM 99.6% | [8]; at 11.0 µM 78% | [8]; at 33.0 µM 99% | [8]; at 100.0 µM 99% | [9]; [17] 70% | [9]; [18] 99% | [9]; at 50.0 µM 98.8% | [10]; at 11.0 µM 80% | [10]; at 33.0 µM 99% | [10]; [18] 100% | [10]; at 50.0 µM 99.2% | [10]; at 100.0 µM 99% | [11]; at 33.0 µM 99% | [11]; at 100.0 µM 99% | [13]; at 11.0 µM 86% | [13]; at 33.0 µM 99% | [13]; at 100.0 µM 98% | [14]; [18] 99% | [14]; at 50.0 µM 99.5% | [15]; at 33.0 µM 100% | [15]; at 100.0 µM 98%
